Here are results for seven compounds from PubChem BioAssay (NCI).

Holding throughout (assay): NCI-60 one-dose screen, 48 h (100 = growth as untreated, 0 = no growth, -100 = all killed)
Experiment [1] has as its system NCI-H23 lung. The note with it: 10 µM unless noted.
For experiment [2], the system named is NCI-H226 lung. The following applies: 10 µM unless noted.
The subject of experiment [3] is NCI-H322M lung. The following applies: 10 µM unless noted.
Experiment [4] deals with HOP-62 NSCLC. The following applies: 10 µM unless noted.
In experiment [5] the test system is NCI-H460 lung. The note with it: 10 µM unless noted.
Experiment [6] relates to HOP-92 NSCLC. The note with it: 10 µM unless noted.
Experiment [7] deals with NCI-H522 lung. The note with it: 10 µM unless noted.
For experiment [8], the system named is A549/ATCC NSCLC. The following applies: 10 µM unless noted.
Experiment [9] has as its system 786-0 renal. The note with it: 10 µM unless noted.
For experiment [10], the system named is COLO 205 colon. The following applies: 10 µM unless noted.
Experiment [11] relates to DU-145 prostate. The following applies: 10 µM unless noted.
For experiment [12], the system named is K-562 leukemia. The following applies: 10 µM unless noted.
The test system of experiment [13] is MALME-3M melanoma. The following applies: 10 µM unless noted.
For experiment [14], the system named is MDA-MB-231 breast. The note with it: 10 µM unless noted.
The test system of experiment [15] is RXF 393 renal. The following applies: 10 µM unless noted.
The subject of experiment [16] is SF-268 CNS. The following applies: 10 µM unless noted.
Experiment [17] has as its system SF-295 CNS. The note with it: 10 µM unless noted.
Experiment [18] deals with SF-539 CNS. The following applies: 10 µM unless noted.
Experiment [19] deals with UACC-257 melanoma. The note with it: 10 µM.

This is part of a sample that, as a whole, favours compounds with a hit. Of some 83,000 tested, about 20% had one in any assay.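 A percent growth of 40 corresponds to 60% growth inhibition; 0 means no net growth; -100 means all cells died. Active threshold: below 10.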 Values without a mark were called inactive. Calls of active or inactive are those of the source.

Regarding `Fc1ccc(-c2cc3nc(C(Cl)Cl)nc(-c4cccs4)n3n2)cc1`, the growth in experiment [1] is 35.2%; in experiment [2] it was 95%; in experiment [3], -9.31% (active); in experiment [4] it was 5.82% (active); in experiment [5] it was -32.8% (active); in experiment [6] it was -6.12% (active). Besides, the growth was 78.9% in experiment [7]; -14.2% (active) in experiment [8]; 58.2% in experiment [9]; -23.1% (active) in experiment [10]; -21.8% (active) in experiment [11]; 44.5% in [12]. In addition, the growth was 62.5% in experiment [13]; -15.2% (active) in experiment [14]; -44.1% (active) in [15]; 13.3% in experiment [16]; -7.41% (active) in experiment [17]; -2.29% (active) in [18]. In addition, the growth in [19] was 46.2%.
Take `Cc1ccc(NC(=O)c2ccc(CN3CCN(C)CC3)c(C(F)(F)F)c2)cc1Oc1ccc(-c2[nH]nc3ncnc(N)c23)cc1`: the growth is 90.1% in [1]; 78.4% in experiment [2]; 96.2% in experiment [3]; 99.4% in experiment [4]; 93.5% in [5]; 103% in experiment [6]. Moreover, the growth is 84.9% in experiment [7]; 78.6% in [8]; 70.9% in experiment [9]; 52.5% in [10]; 95.3% in experiment [11]; 2.49% (active) in [12]. Besides, the growth is -12% (active) in experiment [13]; 67.5% in [14]; 42.3% in experiment [15]; 88% in [16]; 82.8% in experiment [17]; 60.2% in experiment [18]. The growth in [19] was 58.5%.
For the compound `CN1C(=O)N(C)C2C1NN=c1s/c(=C\c3ccccn3)c(=O)n12` (stereo not drawn), the growth in experiment [1] was 99.1%; in experiment [2], 99.7%; in experiment [3] it was 99.6%; in experiment [4], 100%; in experiment [5], 108%; in [6] it was 96.6%. For the same compound, the growth in experiment [7] is 93.4%; in experiment [8], 99.8%; in [9] it was 101%; in experiment [10], 110%; in [11] it was 108%; in [12], 93.9%. Moreover, the growth in [13] is 92.7%; in [14] it was 98%; in experiment [15], 102%; in [16], 99.9%; in experiment [17] it was 99.8%; in experiment [18] it was 96.3%. In addition, in experiment [19], the growth is 96.4%.
Regarding `CN1C(=O)N(C)C2Nn3c(s/c(=C\c4ccccn4)c3=O)=NC21` (stereo not drawn), the growth in experiment [1] was 108%; in [2] it was 103%; in [3] it was 103%; in experiment [4] it was 100%; in experiment [5], 110%; in [6], 107%. In addition, the growth in [7] was 92.3%; in [8], 103%; in experiment [9] it was 104%; in experiment [10], 110%; in experiment [11], 111%; in experiment [12], 108%. Also, the growth in experiment [13] is 82.4%; in experiment [14], 99.5%; in experiment [15], 110%; in experiment [16], 103%; in experiment [17], 104%; in experiment [18] it was 101%. For the same compound, in [19], the growth was 96%.
For `O=C(NCCCNc1cc(-c2cn(-c3ccccc3)nc2-c2cccc(O)c2)ccn1)Nc1cccc(C(F)(F)F)c1`, the growth in experiment [1] is 58%; in experiment [2], 62%; in experiment [3], 54.2%; in experiment [4] it was 43.2%; in experiment [5], 28.7%; in experiment [6], 40.2%. In addition, the growth in [7] was 46.9%; in experiment [8] it was 49%; in [9], -4.95% (active); in experiment [10], 3.19% (active); in experiment [11], 66.9%; in experiment [12], 13.3%. Moreover, the growth was 17.7% in [13]; 18.6% in [14]; -14% (active) in experiment [15]; 38.6% in experiment [16]; -15.3% (active) in [17]; 27.5% in experiment [18]. The growth in experiment [19] is 21.1%.
With `O=C(CSc1nnc(-c2ccc(Cl)cc2)n1-c1ccccc1)Nc1ccc(F)cc1`, the growth in experiment [1] is 82.3%; in experiment [2], 96.1%; in experiment [3] it was 80.3%; in [4] it was 75.2%; in [5], 40.8%; in experiment [6] it was 99.2%. Moreover, the growth was 71.8% in [7]; 57.3% in experiment [8]; 68.1% in experiment [9]; 96.6% in experiment [10]; 93% in [11]; 92.4% in experiment [12]. Besides, the growth in experiment [13] was 80.1%; in experiment [14], 49.4%; in experiment [15], 82.9%; in experiment [16], 79.7%; in experiment [17], 65.5%; in experiment [18], 60%. In experiment [19], the growth is 98.8%.
Regarding `O=C(O)c1ccc(-n2cc(CNc3ccc(Cl)cc3)c(-c3ccc(F)cc3)n2)cc1`, the growth in [1] is 104%; in experiment [2] it was 103%; in experiment [3], 95.5%; in experiment [4] it was 95.8%; in [5] it was 98.4%; in experiment [6] it was 117%. The growth in experiment [7] was 91.2%; in experiment [8] it was 85.4%; in experiment [9], 101%; in experiment [10] it was 119%; in [11], 103%; in [12], 83.4%. Besides, the growth in experiment [13] was 92.9%; in [14], 94.2%; in experiment [15] it was 94.9%; in experiment [16], 104%; in experiment [17], 87.6%; in experiment [18], 98.1%. The growth in experiment [19] was 101%.
